# Screens from PubChem.
# D2 ag-1: D2 dopamine receptor (human) agonism; P14416; HEK293 T-REx D2 cells, calcium flux agonist mode; activation, % at 2 µM; 0.53% of 340,000 active;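 active = activation over 3 SD above normal in the single-dose calcium agonist read, cut at about 30% in these data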; also: 0% is about no effect
# Target sequence (P14416 whole entry, looked up): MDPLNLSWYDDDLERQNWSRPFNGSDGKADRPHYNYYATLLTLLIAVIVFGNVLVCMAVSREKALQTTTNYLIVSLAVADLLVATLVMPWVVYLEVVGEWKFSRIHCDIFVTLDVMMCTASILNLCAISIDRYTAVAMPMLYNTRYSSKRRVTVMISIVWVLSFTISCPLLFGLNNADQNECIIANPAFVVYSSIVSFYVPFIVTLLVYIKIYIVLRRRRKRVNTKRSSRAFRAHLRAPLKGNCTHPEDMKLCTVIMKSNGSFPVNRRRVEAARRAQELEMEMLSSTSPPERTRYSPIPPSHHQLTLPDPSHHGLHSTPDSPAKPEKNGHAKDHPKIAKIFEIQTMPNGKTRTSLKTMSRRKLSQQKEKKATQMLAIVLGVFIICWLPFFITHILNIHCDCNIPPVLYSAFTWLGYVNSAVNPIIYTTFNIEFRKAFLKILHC
#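 Calcium-flux readout, 1 cycle/sec over 180 s following compound pin transfer, in inducible HEK293 Trex D2 cells (force-coupled); dopamine controls included. Positive calcium responses during this window marked compounds as potential agonists.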
# D2 ag-2: activates the human D2 dopamine receptor. P14416. DiscoveRx PathHunter D2 beta-arrestin, luminescence, 90 min; 100% = 57 uM dopamine signal. activation, % (concentration not given with the values). 0.084% of 360,000 active. AID 624465; in the data active = activation above about 40%
#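 Agonist mode: compounds alone added to overnight-plated D2 PathHunter cells for 90 min at 37 C, with 57 uM final dopamine (EC100) defining full response. Beta-arrestin recruitment detected by chemiluminescent reagent, read after 1 h at ambient temperature.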
# D2 PAM-1: potentiates the human D2 dopamine receptor allosterically | 0.23% of 360,000 active | AID 624464 | DiscoveRx D2 beta-arrestin cells, luminescence, 90 min; 100% = 57 uM dopamine signal | potentiation, % (no concentration beside the values) | P14416; in the data active = potentiation above about 50%
#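 PathHunter beta-arrestin assay in DiscoveRx D2 cells. Compounds were added with an EC20 of dopamine (50 nM final) for 90 min at 37 deg C. Luminescence was read 1 h after detection reagent, with 57 uM dopamine as the EC100 control.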
# D2 antag: antagonizes the human D2 dopamine receptor; P14416; 2% of 340,000 active; inhibition, % at 10 µM; HEK293 TREx D2 cells, calcium flux, dopamine EC80; AID 485344; in the data active = inhibition above about 30%; inactive = below that, where a call was filed; also: 0% is about no effect
#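 Dopamine at EC80 is the agonist stimulus; test compounds precede it by 180 s. Calcium flux read kinetically in a force-coupled, inducible HEK293 T-REx D2 cell line.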
# D2 PAM-2: positively modulates the human D2 dopamine receptor allosterically; HEK293 T-REx D2, calcium flux, EC20 dopamine potentiation; potentiation, % at 10 µM; 0.34% of 340,000 active; AID 485347;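 active = potentiation over 3 SD above the plate norm, cut at about 30% in these data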; also: 0% is about no effect
#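 Calcium flux readout, no-wash dye, 1 read/s. Inducible HEK293 Trex D2 line, overnight 30 C. Compound alone 180 s (agonist flags), then EC20 dopamine, another 180 s to score potentiation.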
# The depositor's hits bear a star; . = no result given. Shown are actives, neighbours in structure and some others; about 2.4% of the full set was active somewhere.
SMILES,D2 ag-1,D2 ag-2,D2 PAM-1,D2 antag,D2 PAM-2
Cc1ccc(Cc2nc3ccccc3nc2SCC(=O)N2CCCc3ccccc32)cc1,0,.,.,.,10
COc1ccc(C2Nc3ccccc3C(=O)N2Cc2ccccc2)cc1CN1CCOCC1 (stereo unspecified),0,-3,-7,-3,4
Nc1nc(-c2ccccc2)c(-c2ccccc2)n1N,2,-6,-3,-11,-2
Cc1ccc2c(=O)cc(C(=O)Nc3ccc(S(=O)(=O)N(C)c4ccccc4)cc3)oc2c1C,-1,.,.,.,4
Cc1cccc(-c2nnc(SCc3cc(=O)c4cccc(Cl)c4[nH]3)n2C)c1,-1,.,.,.,.
CCCN1C(=O)/C(=C\C=C2\N(CC)c3ccccc3C2(C)C)SC1=S,22,-1,-8,1,-9
O=C(O)c1ccc2nc(-c3cc4cccc(O)c4oc3=O)[nH]c2c1,0,.,.,.,4
O=C(COC(=O)C1C2CC3OC(=O)C1C3C2)Nc1ccccc1 (stereo unspecified),-2,2,-1,69*,7
C=CCn1c(SCC(=O)Nc2cc(C)on2)nc2sc(C)c(C)c2c1=O,.,2,0,.,.
CCN(CC)C(=O)N1c2ccccc2C=Cc2ccccc21,0,-3,0,-4,-2
Cc1ccc(NC(=S)NC2CCN(Cc3ccccc3)CC2)c(C)c1,0,-1,-35,47*,-21
O=C(O)c1ccc(NC(=O)C2C3CCC(C3)C2C(=O)O)cc1 (stereo unspecified),0,-2,4,-8,1
Cc1ccc(Cl)cc1NC(=O)c1cc(CN2CCCC2)on1,-1,.,.,.,4
C=CCNc1ncnc2c1ncn2[C@H]1CN(Cc2ccc3c(c2)OCO3)C[C@@H](CO)O1,.,-5,-8,.,.
Cc1cc(-c2nn(-c3ccccc3F)cc2CN2CCC(C(N)=O)CC2)c(C)s1,0,-3,-27,-1,-19
COc1ccc(S(=O)(=O)N2CCCCCC2)cc1C(=O)N1CCN(C(C)=O)CC1,.,0,4,.,.
COc1ccc2[nH]c(C(=O)Nc3ccc(C)c(F)c3)cc2c1,-1,-1,-3,-15,12
CCc1ccc(C(=O)NN(C(=O)c2ccc(CC)cc2)C(C)(C)C)cc1,-1,-2,-16,0,2
CCOc1ccc(CNC(=O)c2ccc3c(c2)N(CC)CCS3)cc1,1,1,-10,61*,-17
COc1ccc(CC(=O)NCc2ccc3c(c2)CCN3C(C)=O)cc1,0,.,.,.,3
Clc1cccc(OCCN2CCCC2)c1,0,2,-8,26,-14
COCc1nnc(NC(=O)c2ccc(OC)cc2OC)s1,-1,-5,-6,39*,38*
CC(NC(=O)/C(C#N)=C/c1ccc(N2CCOCC2)cc1)c1ccccc1 (stereo unspecified),5,-4,-6,3,32*
CCOc1cccc(CN2CCCC(C(=O)c3cc(Cl)ccc3OC)C2)c1O (stereo unspecified),1,2,-22,66*,-20
Cc1cc(C)nc(/N=C(\N)Nc2ccc(S(=O)(=O)O)cc2)n1,2,2,6,-9,-1
SMILES,D2 ag-1,D2 ag-2,D2 PAM-1,D2 antag,D2 PAM-2
COC(=O)c1cc2oc3ccccc3c2n1Cc1c(F)cccc1Cl,1,.,.,.,-6
COc1ccccc1/C=C/CN1CCC(Oc2cc(C(=O)NC3CC3)ccc2OC)CC1,-1,-5,1,59*,-20
COc1ccc(N2CCN(C(CNS(=O)(=O)c3ccc(OC)c(C)c3)c3ccco3)CC2)cc1 (stereo unspecified),1,.,.,.,-6
CN(C)c1ccc(O)c2c1CC1CC3C(N(C)C)C(=O)C(C(N)=O)=C(O)[C@@]3(O)C(=O)C1=C2O (stereo partly specified),.,-3,0,.,.
CSc1cccc(NC(=S)N(CCCN2CCCC(C)C2)Cc2cccs2)c1 (stereo unspecified),0,-5,-39,46*,-17
COc1cc(CC2COC(c3ccc(O)c(OC)c3)C2COC(C)=O)ccc1O (stereo unspecified),1,-8,-25,45*,17
COc1ccccc1N1CCN(Cc2cccc(OC)c2OC)CC1,-1,-2,-45,71*,-14
CCN1CCN(c2oc(-c3ccc(COc4ccc(OC)cc4)o3)nc2C#N)CC1,.,.,.,.,-11
CCOC(=O)C(C(=O)OCC)c1cc(Br)c2noc3c2c1C(=O)c1ccccc1-3,1,10,91*,1,4
c1ccc(-c2cnn3c(-c4ccccc4)c(-c4ccccc4)nc3n2)cc1,137*,-3,-9,39*,-12
Cc1cc(=O)n2[nH]c(C)c(-c3ccc(Cl)cc3)c2n1,-2,-1,-24,46*,-26
CS(=O)(=O)N1CCN(c2cnn(-c3ccccc3)c(=O)c2Cl)CC1,0,1,-2,8,14
Cc1nn(S(=O)(=O)c2cccc([N+](=O)[O-])c2)c(C)c1Br,-1,12,62*,2,1
O=C(CCN1CCc2ccccc2C1)Nc1ccccc1,0,0,-36,57*,-24
C=CCNC(=O)CC(=O)N/N=C/c1ccc(C(=O)OC)cc1,1,1,-9,33*,-2
Cc1c(/C=N\NC(=O)C2COc3ccc(C(C)(C)C)cc3O2)c2ccccc2n1C (stereo unspecified),1,45*,118*,58*,-10
CCCC(=O)CN1C(=O)C2(OCCO2)c2ccccc21,0,-1,-17,-13,36*
Cc1cc(C)c(C)c(OCC(=O)Nc2ccc(S(=O)(=O)Nc3nc(C)cc(C)n3)cc2)c1,-1,.,.,.,-5
O=C(NCCS(=O)(=O)N1CCCCCC1)c1ccc(F)cc1,1,-5,-3,8,0
COc1ccc(CCN2C(=O)c3[nH]nc(-c4ccccc4O)c3C2c2cccc(Cl)c2)cc1 (stereo unspecified),-1,12,91*,-12,-4
O=C(c1ccccc1)c1ccc(O)cc1O,11,-6,-8,-4,-3
COc1ccc(-n2nc(C(=O)NCC(=O)N3CCC(C(N)=O)CC3)c3ccccc3c2=O)cc1,0,0,-1,15,9
Cc1ccc(NC(=O)CSc2nnc(-c3cnccn3)n2Cc2ccco2)cc1,-4,-2,-14,32*,-7
O=C(COC(=O)Cn1nc(-c2ccccc2)oc1=O)Nc1ccc(F)cc1,-1,7,65*,3,4
COc1ccc(F)cc1C(=O)C1CCCN(Cc2cnc(N3CCCC3)s2)C1 (stereo unspecified),-1,-2,-7,66*,-24
CC1NC(=O)c2cc3ccccc3cc2-n2c1nc1ccc(F)cc1c2=O (stereo unspecified),.,-2,.,.,.
CCC(=O)NCCn1c(C)cc2ccccc21,1,0,-3,-14,9
COc1ccccc1CN1CCc2c([nH]c3ccccc23)C1,4,-4,-69,53*,-19
CC(C)Oc1ccc(S(=O)(=O)N2CCOCC2)cc1NC(=O)CN1C(=O)c2ccccc2C1=O,.,-1,-1,.,.
